Assay outcomes from PubChem BioAssay.
KB-3-1 cytotox: KB-3-1 parental cell cytotoxicity; KB-3-1 viability, CellTiter-Glo ATP luminescence, 72 h; Potency, µM (top dose mostly 46.1 µM), hits mostly cytotoxic; actives 1.4% (n = 400,000); further: nearly all actives have a fitted effect of over 60% in size
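Cells are dispensed, compounds pinned in, plates held at 37 °C for 72 h, then CellTiter-Glo is added and luminescence read after 10 minutes. Cell line: parental KB-3-1 in phenol-red-free DMEM, 10% FBS.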
KB-V1 MDR tox: KB-V1 MDR subline cytotoxicity. KB-V1 MDR cells viability, CellTiter-Glo, 72 h. Potency, µM (titrated, usually from 46.1 µM), usual class: cytotoxic. actives 3.4% (n = 400,000); further: nearly all actives have a fitted effect of over 60% in size
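Cytotoxicity toward P-gp-expressing KB-V1 cells was determined as loss of CellTiter-Glo luminescence after 72 h at 37 degrees C. Compounds were tested in quantitative HTS format across a concentration range, with curves fitted to normalized data.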
RORg inh: ROR gamma (mouse) transcription inhibition | Potency, µM (titrated, usually from 53.6 µM), most hits filed as inhibitors | Drosophila S2 Gal4-RORgamma UAS-luciferase reporter, 20 h | actives 5.4% (n = 310,000); further: nearly all actives have a fitted effect of over 60% in size
Target sequence (P51450 whole entry, looked up, the tested form may be a part): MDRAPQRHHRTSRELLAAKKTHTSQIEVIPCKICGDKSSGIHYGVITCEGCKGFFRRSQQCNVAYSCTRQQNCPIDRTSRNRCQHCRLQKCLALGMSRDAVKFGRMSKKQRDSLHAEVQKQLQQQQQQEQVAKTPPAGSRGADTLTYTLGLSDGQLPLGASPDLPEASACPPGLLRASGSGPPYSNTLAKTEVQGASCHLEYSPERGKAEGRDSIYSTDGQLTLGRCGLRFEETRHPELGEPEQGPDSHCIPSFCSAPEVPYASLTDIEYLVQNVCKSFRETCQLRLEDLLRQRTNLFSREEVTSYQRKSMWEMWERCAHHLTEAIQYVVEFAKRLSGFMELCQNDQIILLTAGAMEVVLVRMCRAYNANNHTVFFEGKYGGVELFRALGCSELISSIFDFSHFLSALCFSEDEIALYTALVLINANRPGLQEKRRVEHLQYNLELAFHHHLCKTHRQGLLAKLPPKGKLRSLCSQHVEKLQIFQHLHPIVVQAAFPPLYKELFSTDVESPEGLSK
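Stably transfected Drosophila Schneider cells are the test system, with ROR gamma fused to Gal4 and luciferase under UAS control; luminescence is read after 20 hr of 700 uM copper sulfate induction at ambient temperature.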
VP16 counter: Gal4-VP16 reporter inhibition counter-screen; Potency, µM (top dose mostly 53.6 µM), most hits filed as inhibitors; actives 3.5% (n = 310,000); Drosophila S2 Gal4-VP16 UAS-luciferase, luminescence, 20 h;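 further: Gal4-VP16 expression switched on by copper sulfate through the metallothionein promoter; nearly all actives have a fitted effect of over 50% in size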
SW480 rerep: inducers of DNA re-replication in SW480 colon cancer cells; SW480 DNA re-replication, Hoechst DNA content imaging, 48 h; Potency, µM (top dose mostly 46.1 µM), usual class: activators; actives 1.8% (n = 340,000); further: nearly all actives have a fitted effect of over 55% in size
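SW480 cells exposed to compounds for 48 hr at 37 C, 5% CO2, then Hoechst-stained 40 min. Nuclear DNA content imaged by fluorescence scanning (405 nm excitation, 500-530 nm emission); re-replication scored as increased high-intensity nuclei.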
MCF10A rereplic: induces DNA re-replication in MCF 10a normal breast cells. MCF 10A DNA re-replication, Hoechst nuclear intensity, 48 h. Potency, µM (doses to about 46.1 µM), hits mostly activators. actives 2.9% (n = 350,000); further: nearly all actives have a fitted effect of over 50% in size
A number is an active result; n = inactive; u = inconclusive; x = no result shown; [ ] = another dose, or the depositor's remark. An excerpt weighted towards active compounds, which were near 10% of everything screened. The call rests on the fitted dose curve; in most records, active means well fitted curve in the direction sought with a large enough effect; inconclusive means small, poorly fitted or top-dose-only effect, or another doubt; inactive means no such curve, though single readings can be large; an effect the other way counts as inactive or inconclusive.

SMILES | KB-3-1 cytotox | KB-V1 MDR tox | RORg inh | VP16 counter | SW480 rerep | MCF10A rereplic
COCCN(C(=S)Nc1c(C)cc(C)cc1C)C(C)c1cccs1 (stereo not given) | n | n | 10µM | n | n | n
Cc1noc(C)c1-c1ccc2nc[nH]c(=O)c2c1 | 13µM | u | x | x | n[9.22 µM] | n
CCc1c(C)nc2nc(SCc3ccccc3Cl)[nH]n2c1=O | n | n | u | 25µM | n | n
COc1ccccc1-c1nnc(NC(=O)Cc2ccccc2)o1 | n | n | 2µM | 3.2µM | n | n
O=C(N/N=C/c1sc(N2CCOCC2)nc1-c1ccccc1)c1cccc(S(=O)(=O)N2CCOCC2)c1 | 4.1µM | n | u | n | 21µM | u
CCc1ccccc1NC(=O)Cn1nnc2sc3c(c2c1=O)CCC(C(C)(C)C)C3 (stereo not given) | n | n | x | x | x | x
OCCNc1nc(Nc2ccc(O)cc2)nc2ccccc12 | n | n | n | n | n | n
C[C@]12CC[C@@H]3c4ccc(O)cc4CC[C@H]3[C@@H]1CC[C@H]2O | x | x | n | n | x | x
COc1ccc(-c2cc(-c3ccccc3)nc(Cl)n2)cc1OC | n | n | n | n | u | 23µM
O=C(O)c1csc(N/N=C/c2ccc(Br)cc2)n1 | n | n | 2.5µM | 5µM | n | n
CC(C)(C)c1csc(NC(=O)c2cccnc2)n1 | n | n | u | n | n | n
Brc1ccc(-c2nn3c(-c4ccccn4)nnc3s2)o1 | u | 18µM | n | n | n | n
COc1cc(/C=N\NC(=O)c2ccc(Cl)cc2)ccc1Oc1ccc([N+](=O)[O-])cn1 | n | n | n | n | n | n
CCC(=O)N1CCN(c2ccccc2NC(=O)c2ccc([N+](=O)[O-])o2)CC1 | u | u | u | u | u | n
CCC(c1nnnn1Cc1ccccc1)N(Cc1ccco1)Cc1cc2cc(OC)ccc2[nH]c1=O (stereo not given) | u | n | n | n | n | u
COCCNC(=S)N/N=C(\C)c1ccccc1O | n | n | 0.2µM | 0.45µM | u | n
CC(C)C[C@H](N)C(=O)N[C@H](C(=O)N[C@@H](CCCN=C(N)N)C(=O)N[C@H](CS)C(=O)NCC(=O)N[C@@H](CCCCN)C(=O)N[C@@H](Cc1cnc[nH]1)C(=O)N[C@@H](CO)C(=O)N[C@@H](CCCN=C(N)N)C(=O)O)C(C)C | x | x | n | n | x | x
COc1ccc(NC(=O)N(C)[C@H]2C[C@H]3c4[nH]c5ccc(-c6ccc7c(c6)OCO7)cc5c4CCN3C[C@H]2[C@H](C)O)cc1 | u | n | x | x | x | x
Cn1c(N)c(C(=O)COC(=O)c2ccccc2C(=O)c2ccccc2)c(=O)n(C)c1=O | u | n | x | x | n | n
COc1cc(C2C(C(=O)c3cc4ccccc4o3)=C(O)C(=O)N2c2cc(C)on2)cc(OC)c1OC (stereo not given) | n | n | n | u | n | u
O=C(Cn1c(=O)c(=O)n(Cc2ccccc2)c2ccc(Cl)cc21)Nc1cccc(F)c1 | n | 13µM | n | n | n | n
CCCC[C@]12Cc3cc(OC)c(OC)cc3C(O1)C1=C(O2)C(=O)c2ccccc2C1=O | x | x | n[10 µM] | n[10 µM] | x | x
Cc1ccc(CSc2sc(C(=O)c3ccccc3)c(N)c2C#N)cc1 | n | n | n | n | n | u
CCOC(=O)c1cccc(NC(=O)c2ncoc2-c2ccco2)c1 | n | n | x | x | x | x
COCCn1c(N)c(C(=O)NCC2CCCO2)c2nc3ccccc3nc21 (stereo not given) | n | u | n | n | 10µM | u
SMILES | KB-3-1 cytotox | KB-V1 MDR tox | RORg inh | VP16 counter | SW480 rerep | MCF10A rereplic
Oc1[nH]c2ccccc2c1C=Nc1ccc2c(c1)OCCO2 | n | 16.4µM | n | u | n | u
Cc1cc(-n2c(C)cc(C(=O)CSc3nc(N)cc(=O)[nH]3)c2C)no1 | u | n | u | 22.4µM | n | n
COc1ccc(C(=O)Nc2nc3c(s2)Cc2c(Br)ccc(OC)c2-3)cc1OC | u | n | x | x | x | x
CC1CCc2cc(F)cc3c2N1C(=O)C(C(=O)Nc1cnccn1)C3=O (stereo not given) | n | n | x | x | x | x
CCO[C@H]1OC(C(=O)NCc2nc3ccccc3[nH]2)=C[C@@H](C2CC2)[C@@H]1CCCO | n | n | n | n | 3.26µM | 3.66µM
COc1ccc(CC(N)c2csc(Nc3nccc(C(F)(F)F)n3)n2)cc1 (stereo not given) | n | n | x | x | x | x
OCCNc1nc(N2CCN(c3ccccc3)CC2)nc2ccccc12 | n | n | x | x | n | 7.3µM
